BRCA1 expr act: activators of BRCA1 expression; MCF7-BRCA1-FFLuc reporter, luminescence, 48 h; response scale: scaled: vehicle 0%, 10 µM genistein 100%; Potency, µM (doses to about 46.1 µM), without a hit: at the highest dose activation, most hits filed as activators; hit rate 1.1% among 380,000; further: potency means the concentration at half of the fitted maximal effect; nearly all actives have a fitted effect of over 80% in size
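Reporter cells (MCF7, BRCA1 promoter-firefly luciferase) received library compounds across a concentration series for 48 h. End-point luminescence was measured and concentration-effect curves derived after normalization.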
p53 reactivation: re-activators of mutant p53. H1299 p53-A138V BP100-luciferase reporter, luminescence, 24 h. Potency, µM (doses to about 92.2 µM), inactives show at the highest dose activity change, positive = activation, actives largely listed as activators. hit rate 0.063% among 320,000; further: potency means the concentration at half of the fitted maximal effect; % of control where 0% means no effect; nearly all actives have a fitted effect of over 45% in size
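H1299 (p53-null), stable ts p53-A138V + BP100-Luc; 1000 cells/well, Opti-MEM/10% FBS; cpd 4 pt, 1:5; 24 h, 37 deg C, 5% CO2; detection reagent 10 min RT; luminescence.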
IL2 activator: activates IL-2 in a cell-based reporter assay | IL-2 activation reporter assay, cell-based qHTS; stimulated with anti-CD3/CD4/CD28 beads; in transgenic mouse T cells | activation, % (series mostly up to about 46 µM) | hit rate 0.065% among 360,000 | AID 652025; in the data active means activation above about 50%; inconclusive means mostly about 30% to 49%; further: 0% is about no effect
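Unstimulated transgenic mouse T cells preincubated 60 min with compound, then stimulated with anti-CD3/anti-CD4-coated beads plus anti-CD28 for 18 h at 37 degrees C. IL-2 response read as EGFP and DsRed fluorescence by plate cytometry.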
A549 tox: counter-screen for Nrf2 inhibitors: cytotoxicity in A549 cells; A549 ARE-Fluc cells, CellTiter-Fluor viability, 18-24 h; Potency, µM (doses to about 46 µM), inactives show top-dose activity change, negative = cytotoxicity, usual class: inhibitors; hit rate 0.16% among 390,000; AID 504648; further: potency means the concentration at half of the fitted maximal effect; on the % scale 0 is the no-effect control and ±100 the full control effect
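A549 ARE-Fluc cells in 5% FBS OPTI-MEM, 5000 cells/well, rested 2 h then exposed to compounds in concentration-response for 18-24 h at 37 °C. Viability by CellTiter-Fluor fluorescence (Ex 405/Em 525) after 30 min; luciferase luminescence (BugLite, 15 min, RT) read afterwards.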
Nrf2 activator: Nrf2 pathway activation. AREc32 ARE-luciferase reporter (MCF7-derived line), luminescence, 24 h. Potency, µM (doses to about 46.1 µM), for inactives: at the top dose activation, actives largely listed as activators. hit rate 0.31% among 410,000. AID 624171; further: potency means the concentration at half of the fitted maximal effect; % of control where 0% means no effect; nearly all actives have a fitted effect of over 65% in size
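ARE activation measured as luciferase luminescence (Steady-Glo, 30 min RT) in AREc32_Fluc cells after 24 hr compound exposure at 37 deg C, 5% CO2; cells seeded overnight at 1000/well in OPTI-MEM, 5% FBS.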
Nrf2 block: inhibitors of Nrf2 signaling. Potency, µM (titrated, usually from 46 µM), inactives show at the top dose activity change, negative = inhibition, actives largely listed as inhibitors. hit rate 2.1% among 360,000. A549 ARE-Fluc reporter, luciferase luminescence, 18-24 h; further: potency means the concentration at half of the fitted maximal effect; on the % scale 0 is the no-effect control and ±100 the full control effect; nearly all actives have a fitted effect of over 60% in size
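Nrf2 function is reported as luminescence of an ARE-controlled luciferase in A549 cells. Compounds were tested at several concentrations, and a CellTiter-Fluor read on the same wells flagged cytotoxicity.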
* marks the source's active call; other numbers are inactive results; u = inconclusive; x = no result shown. In the library only some 3.2% were active in any assay of this set; here they are far more common. Unless noted, the call rests on the fitted dose curve; in most records, active means well fitted curve in the direction sought with a large enough effect; inconclusive means small, poorly fitted or top-dose-only effect, or another doubt; inactive means no such curve, though single readings can be large; an effect the other way counts as inactive or inconclusive.

SMILES	BRCA1 expr act	p53 reactivation	IL2 activator	A549 tox	Nrf2 activator	Nrf2 block
CCn1c(SCC(=O)N2c3ccccc3Sc3ccccc32)nnc1-c1ccco1	-40%	-5%	1	-10%	3%	23µM*
O=C(CSc1ccccc1)Nc1ccc(N2CCOCC2)cc1	u	u	-1	1%	10%	30%
CCn1c(=O)n(-c2ccc3c(c2)OCO3)c2nc(-c3cc(OC)ccc3OC)nc(C(N)=O)c21	-32%	x	x	-1%	-1%	21%
Cc1ccc(NC(=O)COc2ccc(-c3nnco3)cc2)cc1S(=O)(=O)N1CCOCC1	-14%	-3%	0	1%	0%	23µM*
COc1cc([N+](=O)[O-])cc(/C=C2/SC(=S)N(Cc3ccccc3)C2=O)c1O	-9%	-2%	-3	3%	2%	21µM*
COc1ccc2c(Sc3ccc(C)cc3)c(C(=O)NCc3ccc(F)cc3)[nH]c2c1	x	x	x	-1%	-1%	10%
O=C(C[C@H]1C[C@H](C(=O)N2CCCCC2)[C@@]2(CCc3ccccc3)c3[nH]c4ccc(Cl)cc4c3CCN2C1=O)NCCc1ccccn1	4%	1%	-1	u	0%	21µM*
S=C(NCC1CCCO1)N1CCN(c2cccc(Cl)c2)CC1 (stereo unspecified)	-12%	-4%	-3	-1%	0%	21µM*
CC(=O)Oc1oc(-c2ccccc2)nc1C=Nc1ccccc1	-3%	-6%	-2	-1%	11%	-4%
Cc1ccc(/C=C2\SC(=S)N(CCCC(=O)Nc3ccccc3C(=O)O)C2=O)cc1	-80%	11%	-1	2%	-2%	15µM*
Cc1nn(-c2ccccn2)c2c1-c1nc(N)sc1CC2	-7%	x	x	x	x	x
Cc1ccc(C(=O)N2CCCC(C(=O)c3ccc(Oc4ccccc4)cc3)C2)cn1 (stereo unspecified)	-28%	-5%	-2	u	0%	16µM*
COc1ccc2c(c1OC)CN1CCc3cc4c(cc3[C@@H]1[C@@H]2O)OCO4	5%	8%	-2	-2%	1%	6%
CCNC(=S)N1CCN(c2cccc(C(F)(F)F)c2)CC1	-14%	5%	-3	-1%	0%	-25%
CCOC(=O)CNS(=O)(=O)c1ccc(F)cc1Br	x	x	x	u	x	15%
C#CC(C)(C)NC(=O)c1ccc(-c2ccccc2F)cc1	13µM*	0%	-3	10%	0%	28%
CCc1nnc2c(Nc3cccc(F)c3)nc3ccc(C(=O)c4ccccc4)cc3n12	x	x	x	1%	1%	-9%
Clc1ccc(C2=NNC(=NCc3ccc4c(c3)OCO4)SC2)cc1	-61%	2%	-2	u	7%	23µM*
C#CCSc1nnc(-c2cccc3ccccc23)o1	-44%	x	1	-1%	11µM*	27%
Cc1ccc2cc(NC(=O)Cc3ccccc3)ccc2n1	4.5µM*	13%	0	0%	0%	u
Cn1c(=O)n(/N=C/c2ccccc2)c2ccccc21	-44%	u	-2	11%	11µM*	3%
CCOc1ccc(NC(=O)Cn2cc(C(=O)c3ccc(CC)cc3)c(=O)c3ccc(C)nc32)cc1	x	x	x	17%	0%	u
Cc1ccc(NC(=O)NC2CCCCC2)cc1Cl	5µM*	x	2	-1%	0%	u
CCOC(=O)c1c(-c2ccc(C)o2)csc1NC(=O)CN(C)CC(=O)Nc1ccc(C)cc1	-27%	1%	-3	-27%	-1%	16µM*
O=C(CN1C(=O)COc2ccc(S(=O)(=O)NC3CCCC3)cc21)Nc1ccc(Cl)cc1F	x	x	x	2%	3%	-4%
CCN(CC)c1ccc(NC(=O)CN2C(=O)c3cccnc3Oc3ccccc32)c(C)c1	x	x	x	-3%	3%	17%
S=C(Nc1ccccc1)c1ccccn1	10µM*	u	-1	0%	22%	u
